In PubChem BioAssay (Tox21):
Results filed as inconclusive are left out. Where a call stands in place of a potency, no number is given. Unmarked numbers belong to inactive results. Active and inactive are the calls of the source. Unless noted, calls follow the shape of the dose curve; as a rule, active = well fitted curve in the direction sought with a large enough effect in the repeat runs; inconclusive = weak or mixed curves; inactive = no such curve, though single readings can be large; an effect the other way counts as inactive or inconclusive.

Experiments:
[1] = qHTS assay to identify small molecule agonists of the vitamin D receptor (VDR) signaling pathway - cell viability counter screen (AID 743224); also: series mostly up to about 63 µM; nearly all actives have a fitted effect of over 50% in size
Outline: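 Counter screen for cytotoxicity: VDR-bla cells at 2,000 cells/well, 16 h compound exposure, then CellTiter-Glo luminescence after the beta-lactamase measurement.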

[2] = qHTS assay to identify small molecule antagonists of the vitamin D receptor (VDR) signaling pathway - cell viability counter screen (AID 743225); also: nearly all actives have a fitted effect of over 50% in size
Outline: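 VDR-UAS-bla HEK 293T cells were plated and incubated 4 h at 37C, then dosed with compound plus 3 nM (final) 1-alpha,25-dihydroxyvitamin D3 for 16 h. After the 2 h beta-lactamase read, viability in the same wells was read as CellTiter-Glo luminescence after 30 min at room temperature.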

[3] = qHTS assay to identify small molecule agonists of the NFkB signaling pathway (AID 1159509; active = well fitted curve in the direction sought with a large enough effect in the signal ratio in the repeat runs, not every such curve was filed as active; the % refers to the signal ratio; also: series mostly up to about 61 µM)
Outline: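 Agonist activity was read as beta-lactamase-driven FRET change (460 and 530 nm emission, 405 nm excitation) following 1.5 hr substrate loading at room temperature. Beforehand, ME-180 NFkB-bla reporter cells were treated with compounds for 5 hr at 37 C.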

[4] = qHTS assay to identify small molecule agonists of the NFkB signaling pathway - cell viability counter screen (AID 1159515; calls by dose curve; also: series mostly up to about 61 µM; nearly all actives have a fitted effect of over 55% in size)
Outline: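 Counter screen run alongside the NFkB-bla agonist assay: ME-180 reporter cells exposed to compounds for 5 hr, then lysed with CellTiter-Glo in the same wells. Luminescence, read after 30 min, reflects viable cells.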

[5] = qHTS assay to identify small molecule agonists of the endoplasmic reticulum stress response signaling pathway - cell viability counter screen (AID 1159517; calls by dose curve;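 also: HeLa cells carrying an ER stress response element beta-lactamase reporter; series mostly up to about 61 µM; nearly all actives have a fitted effect of over 50% in size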)
Outline: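 ESRE-bla HeLa cells (1,500/well) were plated overnight at 37 C and exposed to compounds for 5 hr. After the 2 hr beta-lactamase substrate read, CellTiter-Glo went into the same wells, and luminescence was read after 30 min at room temperature.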

[6] = qHTS assay to identify small molecule antagonists of the retinoid-related orphan receptor gamma (ROR-gamma) signaling pathway - cell viability counter screen (AID 1159520); also: nearly all actives have a fitted effect of over 50% in size; also: potency is read from the fitted curve at half-maximal effect
Outline: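 Cytotoxicity was read from cellular ATP (CellTiter-Glo luminescence) after 16 hr at 37 C with 1 uM doxycycline induction. The inducer was added 2 hr after compound transfer to Tet-on ROR gamma CHO cells.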

[7] = qHTS assay to identify small molecule agonists of the AP-1 signaling pathway - cell viability counter screen (AID 1159525; calls by dose curve; also: nearly all actives have a fitted effect of over 55% in size)
Outline: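 Intracellular ATP by Cell Titer Glo luminescence (30 min, RT) in the same ME-180 AP-1-bla wells after the 5 h compound exposure at 37 °C. Normalised to tetra n-octyl ammonium bromide and DMSO controls.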

[8] = qHTS assay to identify small molecule agonists of the AP-1 signaling pathway (AID 1159526; calls by dose curve)
[9] = target: Retinoic acid receptor RXR-alpha (Homo sapiens) (UniProt P19793); assay: qHTS assay to identify small molecule agonists of the RXR signaling pathway (AID 1159527; calls by dose curve; also: nearly all actives have a fitted effect of over 35% in size)
Retinoic acid receptor RXR-alpha (Homo sapiens), sequence (P19793 whole entry, looked up): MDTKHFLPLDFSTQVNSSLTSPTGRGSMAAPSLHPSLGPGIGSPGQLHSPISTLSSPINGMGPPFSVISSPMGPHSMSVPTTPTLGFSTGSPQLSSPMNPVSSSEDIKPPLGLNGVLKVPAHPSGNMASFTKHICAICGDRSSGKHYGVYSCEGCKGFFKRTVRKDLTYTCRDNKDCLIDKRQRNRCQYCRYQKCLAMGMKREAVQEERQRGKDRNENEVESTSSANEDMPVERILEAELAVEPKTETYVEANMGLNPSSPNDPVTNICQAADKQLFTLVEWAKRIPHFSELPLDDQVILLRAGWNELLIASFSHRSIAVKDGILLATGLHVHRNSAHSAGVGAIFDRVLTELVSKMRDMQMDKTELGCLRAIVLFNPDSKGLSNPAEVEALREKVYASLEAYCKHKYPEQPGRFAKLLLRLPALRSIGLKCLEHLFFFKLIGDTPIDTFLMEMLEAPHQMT
Outline: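 GeneBLAzer RXR-alpha-UAS-bla HEK 293T cells in 2% charcoal-stripped FBS medium were exposed to compounds for 16 hr at 37 C in agonist mode. Beta-lactamase reporter read as 460/530 nm FRET ratio after 2 hr substrate loading.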

[10] = qHTS assay to identify small molecule antagonists of the retinoid acid receptor (RAR) signaling pathway - cell viability counter screen (AID 1159551); also: nearly all actives have a fitted effect of over 35% in size
Outline: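 Measured by luminescent ATP detection, viability reflects C3RL4 cells treated 6 h at 37 C with test chemicals in the presence of 1 uM (final) retinol.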

[11] = qHTS assay to identify small molecule antagonists of the retinoic acid receptor (RAR) signaling pathway (AID 1159552; also: nearly all actives have a fitted effect of over 50% in size; also: potency is read from the fitted curve at half-maximal effect)
Outline: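 Retinol signaling pathway inhibitors screened in C3RL4 RARE-luciferase reporter cells seeded overnight at 37 C, then compounds added with 1 uM (final) retinol as pathway substrate. After 6 hr at 37 C, luciferase luminescence read after 30 min at room temperature.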

[12] = qHTS assay to identify small molecule agonists of the retinoic acid receptor (RAR) signaling pathway (AID 1159553); also: potency is read from the fitted curve at half-maximal effect
Outline: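 6 hr compound exposure (DMSO vehicle) of overnight-plated C3RL4 RARE-luc cells at 37 C; luminescence quantified after 30 min RT with luciferase reagent.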

[13] = target: Nuclear receptor ROR-gamma (Homo sapiens) (UniProt P51449); assay: qHTS assay to identify small molecule antagonists of the retinoid-related orphan receptor gamma (ROR-gamma) signaling pathway (AID 1159521; also: nearly all actives have a fitted effect of over 50% in size; also: potency is read from the fitted curve at half-maximal effect)
Outline: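 Tet-on ROR-gamma CHO cells with ROR response element-luciferase reporter; compounds added 2 hr before 1 uM doxycycline induction, then 16 hr at 37 C. Antagonism scored as decreased ONE-Glo luminescence.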

[14] = qHTS assay to identify small molecule agonists of the RXR signaling pathway - cell viability counter screen (AID 1159529)
Outline: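 RXR-alpha-UAS-bla HEK 293T cells in medium with 2% charcoal-stripped FBS were pre-incubated 5 hr, then compound-treated 16 hr at 37 C. Viability was read by CellTiter-Glo luminescence in the same wells as the beta-lactamase assay, with tetraoctyl ammonium bromide as positive control.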

[15] = qHTS assay to identify small molecule antagonists of the estrogen related receptor (ERR) signaling pathway - cell viability counter screen (AID 1224818); also: series mostly up to about 46 µM
Outline: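 Compounds dissolved in DMSO were applied to ERR cells seeded at 2,000 per well 6 h earlier. Cell viability followed 17.5 h later via 30-min CellTiter-Fluor fluorescence.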

[16] = qHTS assay to identify small molecule antagonists of the estrogen related receptor signaling pathway with the pleiotropic PPARgamma coactivator (PGC) cell viability counter screen (AID 1224822; also: series mostly up to about 46 µM)
Outline: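 Counter screen for cell viability: PGC/ERR cells, 6 h pre-incubation after plating, 17.5 h compound exposure at 37 C, fluorescence from CellTiter-Fluor after 30 min.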

CCC(CO)(CO)[N+](=O)[O-]
Potency [1]: inactive | Potency [2]: inactive | outcome [3]: inactive | Potency [4]: inactive | Potency [5]: inactive | Potency [6]: inactive | Potency [7]: inactive | outcome [8]: inactive | Potency [9]: inactive | Potency [10]: inactive | Potency [11]: inactive | Potency [12]: inactive

COc1cc(OC)c2ccc(=O)oc2c1
Potency [1]: inactive | Potency [2]: inactive | outcome [3]: inactive | Potency [4]: inactive | Potency [5]: inactive | Potency [13]: inactive | Potency [7]: inactive | outcome [8]: inactive | Potency [10]: inactive

CC1C(C)(C)C2=C(C(=O)CCC2)C1(C)C (stereo not drawn)
Potency [1]: inactive | Potency [2]: inactive | outcome [3]: inactive | Potency [4]: inactive | Potency [5]: inactive | Potency [13]: inactive | Potency [7]: inactive | Potency [14]: inactive | Potency [10]: inactive | Potency [11]: inactive | Potency [12]: inactive

CC1CCCC(=O)C1=O (stereo not drawn)
Potency [1]: inactive | Potency [2]: inactive | outcome [3]: inactive | Potency [4]: inactive | Potency [5]: inactive | Potency [7]: inactive | outcome [8]: inactive | Potency [9]: inactive | Potency [14]: inactive | Potency [10]: inactive | Potency [12]: inactive

CCCCC(CC)COS(=O)(=O)O (stereo not drawn)
Potency [1]: inactive | Potency [2]: inactive | outcome [3]: inactive | Potency [4]: inactive | Potency [5]: inactive | Potency [13]: inactive | Potency [7]: inactive | outcome [8]: inactive | Potency [9]: inactive | Potency [14]: inactive | Potency [10]: inactive | Potency [11]: inactive

COc1ccc(C)cc1
Potency [1]: inactive | Potency [2]: inactive | outcome [3]: inactive | Potency [4]: inactive | Potency [5]: inactive | Potency [13]: inactive | Potency [7]: inactive | outcome [8]: inactive | Potency [14]: inactive | Potency [10]: inactive | Potency [12]: inactive

SCCc1cnccn1
Potency [1]: inactive | Potency [2]: inactive | outcome [3]: inactive | Potency [4]: inactive | Potency [5]: inactive | Potency [6]: inactive | Potency [13]: inactive | Potency [7]: inactive | outcome [8]: inactive | Potency [10]: inactive

CC(O)Cn1cnc2c1c(=O)n(C)c(=O)n2C (stereo not drawn)
Potency [1]: inactive | Potency [2]: inactive | outcome [3]: inactive | Potency [4]: inactive | Potency [5]: inactive | Potency [7]: inactive | outcome [8]: inactive | Potency [9]: inactive | Potency [14]: inactive | Potency [10]: inactive | Potency [12]: inactive

Cc1ccc(N(CC2=NCCN2)c2cccc(O)c2)cc1
Potency [1]: inactive | Potency [2]: inactive | outcome [3]: inactive | Potency [4]: inactive | Potency [5]: inactive | Potency [13]: inactive | Potency [7]: inactive | outcome [8]: inactive | Potency [14]: inactive | Potency [10]: inactive | Potency [11]: inactive | Potency [12]: inactive | outcome [15]: inactive | outcome [16]: inactive

O=[N+]([O-])C1(Br)COCOC1
Potency [2]: inactive | outcome [3]: inactive | Potency [4]: inactive | Potency [5]: inactive | Potency [6]: 24.3 µM (active) | Potency [13]: 24.3 µM (active) | Potency [7]: inactive | outcome [8]: inactive | Potency [11]: 43.3 µM (active)

Nc1ccc(N=Nc2ccc(N)cc2)cc1
Potency [1]: inactive | Potency [2]: inactive | outcome [3]: inactive | Potency [4]: inactive | Potency [5]: inactive | Potency [6]: inactive | Potency [13]: inactive | Potency [7]: inactive | outcome [8]: inactive | Potency [10]: inactive | Potency [12]: 0.863 µM (active)

CCCCCCCC/C=C/C(=O)O
Potency [1]: inactive | Potency [2]: inactive | outcome [3]: inactive | Potency [4]: inactive | Potency [5]: inactive | Potency [6]: inactive | Potency [13]: inactive | Potency [7]: inactive | outcome [8]: inactive | Potency [10]: inactive

O=C(O)CCC(=O)c1ccc(-c2ccccc2)cc1
Potency [1]: inactive | Potency [2]: inactive | outcome [3]: inactive | Potency [4]: inactive | Potency [5]: inactive | Potency [13]: inactive | Potency [7]: inactive | outcome [8]: inactive | Potency [14]: inactive | Potency [10]: inactive | Potency [11]: inactive | Potency [12]: 11.9 µM (active)

CC(C)(O)CCc1ccccc1
Potency [1]: inactive | Potency [2]: inactive | outcome [3]: inactive | Potency [4]: inactive | Potency [5]: inactive | Potency [7]: inactive | outcome [8]: inactive | Potency [9]: inactive | Potency [14]: inactive | Potency [10]: inactive | Potency [11]: inactive

CCCCOCCOC(=O)c1cccnc1
Potency [1]: inactive | Potency [2]: inactive | outcome [3]: inactive | Potency [4]: inactive | Potency [5]: inactive | Potency [13]: inactive | Potency [7]: inactive | outcome [8]: inactive | Potency [9]: inactive | Potency [14]: inactive | Potency [10]: inactive

CCCCC[C@H](O)/C=C/[C@H]1[C@H](O)CC(=O)[C@@H]1C/C=C\CCCC(=O)O
Potency [1]: inactive | Potency [2]: inactive | outcome [3]: inactive | Potency [4]: inactive | Potency [5]: inactive | Potency [13]: inactive | Potency [7]: inactive | outcome [8]: inactive | Potency [10]: inactive | Potency [12]: inactive

CC(=O)C(C)=O
Potency [1]: inactive | Potency [2]: inactive | outcome [3]: inactive | Potency [4]: inactive | Potency [5]: inactive | Potency [7]: inactive | outcome [8]: inactive | Potency [9]: inactive | Potency [14]: inactive | Potency [10]: inactive | outcome [15]: inactive | outcome [16]: inactive

NC(=O)c1ccccc1[N+](=O)[O-]
Potency [1]: inactive | Potency [2]: inactive | outcome [3]: inactive | Potency [4]: inactive | Potency [5]: inactive | Potency [13]: inactive | Potency [7]: inactive | outcome [8]: inactive | Potency [9]: inactive | Potency [14]: inactive | Potency [10]: inactive | Potency [12]: inactive

NC(=O)CCCCC(N)=O
Potency [1]: inactive | Potency [2]: inactive | outcome [3]: inactive | Potency [4]: inactive | Potency [5]: inactive | Potency [6]: inactive | Potency [7]: inactive | outcome [8]: inactive | Potency [9]: inactive | Potency [14]: inactive | Potency [10]: inactive

CCCCOC(=O)CCCCC(=O)OCCCC
Potency [1]: inactive | Potency [2]: inactive | outcome [3]: inactive | Potency [4]: inactive | Potency [5]: inactive | Potency [6]: inactive | Potency [7]: inactive | outcome [8]: inactive | Potency [14]: inactive | Potency [10]: inactive | Potency [11]: inactive | Potency [12]: inactive

CCN(CC)C(=O)N1CCN(C)CC1
Potency [1]: inactive | Potency [2]: inactive | outcome [3]: inactive | Potency [4]: inactive | Potency [5]: inactive | Potency [6]: inactive | Potency [7]: inactive | outcome [8]: inactive | Potency [9]: inactive | Potency [10]: inactive

O=C(O)CCCc1c[nH]c2ccccc12
Potency [1]: inactive | Potency [2]: inactive | outcome [3]: inactive | Potency [4]: inactive | Potency [5]: inactive | Potency [6]: inactive | Potency [13]: inactive | Potency [7]: inactive | outcome [8]: inactive | Potency [10]: inactive

CC(C)(C)CCCCCCOC(=O)c1ccccc1C(=O)OCCCCCCC(C)(C)C
Potency [1]: inactive | Potency [2]: inactive | outcome [3]: inactive | Potency [4]: inactive | Potency [5]: inactive | Potency [13]: inactive | Potency [7]: inactive | outcome [8]: inactive | Potency [14]: inactive | Potency [10]: inactive | Potency [12]: inactive
